In all, about 330,000 compounds went through this assay and about 10,000 (3%) were called active. The sample as a whole holds a higher share of actives than the screen did. Values without a mark were called inactive.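 How the source made its calls: active means inhibition of at least 50% at 8 µM in the primary screen; inactive means the rest.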
target: Protein Mdm4 (Homo sapiens) + E3 ubiquitin-protein ligase Mdm2 (Homo sapiens) (UniProt O15151+Q00987); assay: inhibitors of human Mdm2-MdmX association, primary screen, cell-based, luminescence, split luciferase, SaOS-2, uHTS (AID 485346); conditions: SaOS-2 split-luciferase Mdm2/MdmX complementation, at 8 µM, hits give high values
Sequence (O15151 whole entry, looked up): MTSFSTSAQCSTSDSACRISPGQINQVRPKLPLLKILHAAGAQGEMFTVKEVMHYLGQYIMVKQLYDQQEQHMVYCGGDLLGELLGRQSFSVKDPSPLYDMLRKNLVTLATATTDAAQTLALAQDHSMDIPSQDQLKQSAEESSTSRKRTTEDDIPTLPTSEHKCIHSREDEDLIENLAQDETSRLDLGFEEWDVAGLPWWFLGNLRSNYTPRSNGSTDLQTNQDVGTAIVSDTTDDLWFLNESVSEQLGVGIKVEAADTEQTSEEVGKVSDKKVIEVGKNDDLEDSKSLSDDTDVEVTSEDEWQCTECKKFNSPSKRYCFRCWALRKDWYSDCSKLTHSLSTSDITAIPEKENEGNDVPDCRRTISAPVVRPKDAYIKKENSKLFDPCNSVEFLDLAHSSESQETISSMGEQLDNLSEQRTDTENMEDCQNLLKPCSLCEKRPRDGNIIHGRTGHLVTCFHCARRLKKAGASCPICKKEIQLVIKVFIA
Sequence (Q00987 whole entry, looked up): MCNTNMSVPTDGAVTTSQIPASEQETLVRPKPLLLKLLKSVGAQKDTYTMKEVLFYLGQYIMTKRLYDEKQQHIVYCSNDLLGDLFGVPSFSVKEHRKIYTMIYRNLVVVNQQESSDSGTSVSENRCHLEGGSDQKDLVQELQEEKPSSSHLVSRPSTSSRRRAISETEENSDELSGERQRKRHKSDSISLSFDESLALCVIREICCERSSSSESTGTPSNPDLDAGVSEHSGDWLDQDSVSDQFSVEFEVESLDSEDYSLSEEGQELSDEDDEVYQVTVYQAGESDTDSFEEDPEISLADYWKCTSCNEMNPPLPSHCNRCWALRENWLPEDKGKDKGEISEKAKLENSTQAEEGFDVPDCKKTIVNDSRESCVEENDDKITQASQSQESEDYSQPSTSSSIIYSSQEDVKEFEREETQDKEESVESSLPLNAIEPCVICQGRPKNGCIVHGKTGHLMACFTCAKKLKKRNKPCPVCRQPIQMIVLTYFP

Q: Which inhibition does the source give for `Cc1c(NC(=O)Nc2ccccc2Cl)sc(=S)n1C` here?
A: Its inhibition is -28%.

Q: `COc1cc(OC)cc(-c2sc3ccc(OC)cc3c2-c2ccc3cc[nH]c3c2)c1` was tested. Which inhibition did it give?
A: Its inhibition is 13.6%.

Q: Which inhibition does the source give for `COc1ccc(C2(CNC(=O)Cc3ccc(OC)c(OC)c3)CCCC2)cc1` here?
A: Its inhibition is 10.1%.

Q: How did the inhibition turn out when `COc1cc(NC(=O)c2ccccc2NS(=O)(=O)c2ccc(Cl)s2)cc(OC)c1` was run?
A: The inhibition was 85.1% (active).

Q: How did the inhibition turn out when `N#Cc1ccc(Oc2cc(C(F)(F)F)nc(-c3ccccn3)n2)cc1` was run?
A: The inhibition was 11.2%.

Q: With `CCc1ccc2c(c1)C1(NN=C(c3ccccc3)S1)C(=O)N2` (stereo not drawn) as the molecule, how does the inhibition read?
A: The inhibition was 73% (active).

Q: For `CCc1ccccc1NC(=O)CN(c1ccc(OC)cc1OC)S(=O)(=O)c1ccccc1[N+](=O)[O-]`, which inhibition is on record?
A: Its inhibition is 18.2%.

Q: How did the inhibition turn out when `CC(C)NC(=O)CCCn1c(=S)[nH]c2cc3c(cc2c1=O)OCO3` was run?
A: The inhibition was -5.62%.

Q: With `O=C1CC(Cc2ccc(Cl)cc2)C(=O)N1c1cc(Cl)ccn1` (stereo not drawn) as the molecule, how does the inhibition read?
A: Its inhibition is -4.34%.

Q: How did the inhibition turn out when `OCC[C@H]1C[C@H](O)[C@@H](O)[C@]2(CCCCO2)O1` was run?
A: Its inhibition is -0.668%.

Q: Which inhibition does the source give for `COc1cc(CC(=O)Nc2nc(-c3ccc(F)c(F)c3)cs2)cc(OC)c1OC` here?
A: Its inhibition is 28.8%.

Q: Which inhibition does the source give for `O=C(N[C@H]1C/C=C\C(c2cccc(F)c2)N(Cc2ccccc2)C(=O)C1)OCC1c2ccccc2-c2ccccc21` (stereo partly drawn) here?
A: The inhibition was 2.78%.

Q: With `Cc1ccc(S(=O)(=O)NCC(=O)N(CC(=O)NC2CCCCC2)Cc2ccco2)cc1` as the molecule, how does the inhibition read?
A: The inhibition was -4.29%.

Q: For `CC1(C(=O)N/N=C/c2cc3c(cc2Br)OCO3)CC1(Br)Br` (stereo not drawn), which inhibition is on record?
A: Its inhibition is 31.2%.

Q: Which inhibition does the source give for `CCn1c(O)c(N=NC(=O)c2cccc(S(=O)(=O)N3CCCCC3)c2)c2ccccc21` here?
A: Its inhibition is 51% (active).

Q: Which inhibition does the source give for `O=C(Nc1cccnc1)c1noc2c1CCCCC2` here?
A: Its inhibition is 3.42%.

Q: How did the inhibition turn out when `CCN1C(=NCc2ccc(OC)cc2)N[C@@H](CCc2ccccc2)[C@H](C(=O)NCc2ccc(OC)cc2)[C@H]1C` was run?
A: Its inhibition is 14.2%.

Q: With `O=C(NC1Cc2ccccc2C1)c1cc(COc2cccc(C(F)(F)F)c2)on1` as the molecule, how does the inhibition read?
A: The inhibition was 26.2%.

Q: `C=CS(=O)c1sc(Cl)c(N2CCOCC2)c1[N+](=O)[O-]` (stereo not drawn) was tested. Which inhibition did it give?
A: Its inhibition is 25.9%.

Q: With `O=C1NC[C@@H](c2ccccc2)OC(=O)[C@H](Cc2ccc(F)cc2)CC/C=C/C[C@H]1CC(=O)N(CCO)Cc1ccccc1` as the molecule, how does the inhibition read?
A: Its inhibition is 59.7% (active).

Q: For `COc1cc2ccccc2cc1C(=O)N(CCN(C)C)c1nc2c(F)cccc2s1`, which inhibition is on record?
A: The inhibition was 19.4%.

Q: With `NC(=O)c1ccc(Nc2ccc3nonc3c2[N+](=O)[O-])cc1` as the molecule, how does the inhibition read?
A: Its inhibition is 19.2%.

Q: For `COC(=O)c1ccc(C2CC(=O)Nc3cc(OC)c(OC)cc32)cc1` (stereo not drawn), which inhibition is on record?
A: The inhibition was 7.38%.

Q: For `COC1=C(N2CCOCC2)C(=O)c2ccccc2C1=O`, which inhibition is on record?
A: The inhibition was 17.1%.

Q: `O=C(CCc1nc2ccccc2c(=O)[nH]1)OCC(=O)c1cccc(Cl)c1` was tested. Which inhibition did it give?
A: The inhibition was 30.6%.

Q: For `CCN(CC)S(=O)(=O)c1cc(C(=O)Nc2cc(S(=O)(=O)N3CCOCC3)ccc2N2CCCC2)ccc1F`, which inhibition is on record?
A: The inhibition was 26.3%.

Q: `CN1C(=O)/C(=C/c2ccco2)SC1=Nc1cccc(C(=O)O)c1` was tested. Which inhibition did it give?
A: The inhibition was -14.1%.

Q: Which inhibition does the source give for `CC1=C/C(=N\OS(=O)(=O)c2ccccc2)C=CC1=O` here?
A: Its inhibition is 89.3% (active).

Q: `COc1ccc(C)c(Cn2c(-c3nonc3N)nc3ccccc32)c1` was tested. Which inhibition did it give?
A: Its inhibition is 45.6%.

Q: How did the inhibition turn out when `O=C(NCCC1=CCCCC1)c1ccc(-n2cncn2)cc1` was run?
A: The inhibition was -91.1%.

Q: For `Cc1cc(C)n2nc(C(=O)OCC(=O)N(C)CC(=O)Nc3ccc(F)cc3)nc2n1`, which inhibition is on record?
A: Its inhibition is -1.93%.

Q: `CCOC(=O)Cc1csc(SCC(=O)Nc2ccc(C)cc2F)n1` was tested. Which inhibition did it give?
A: The inhibition was 7.22%.

Q: For `Cc1ccc2c(c1)C1C[N+](C)(CC(=O)c3ccccc3)CCC1N2C(=O)c1ccccc1Cl` (stereo not drawn), which inhibition is on record?
A: Its inhibition is -17.1%.

Q: For `Cc1cccc(Nc2ccccc2C(=O)NCc2ccco2)c1C`, which inhibition is on record?
A: Its inhibition is 54.5% (active).

Q: `CCOc1ccccc1C1C(C(=O)OC)=CN(C)C=C1C(=O)OC` was tested. Which inhibition did it give?
A: The inhibition was 8.07%.

Q: For `COc1cccc(NC(=O)[C@H](Cc2c[nH]c3ccccc23)NC(=O)[C@@H]2Cc3ccccc3CN2)c1`, which inhibition is on record?
A: Its inhibition is 94.4% (active).

Q: With `CCC(C(=O)NCc1cccnc1)n1nc(C)c2sc3ccccc3c2c1=O` (stereo not drawn) as the molecule, how does the inhibition read?
A: The inhibition was 20.9%.

Q: Which inhibition does the source give for `CC(=O)c1ccc(S(=O)(=O)N2CCC3(CC2)OCCO3)cc1` here?
A: Its inhibition is -6.56%.

Q: For `COCCCNc1nc2c(-c3cccc(C)c3)nnn2c2ccc(Cl)cc12`, which inhibition is on record?
A: Its inhibition is 55.3% (active).

Q: How did the inhibition turn out when `CCC1CO/C(=C(\C(=C(Cl)Cl)N2CCOCC2)[N+](=O)[O-])N1` (stereo not drawn) was run?
A: The inhibition was 4.94%.

Q: For `Cc1cc(-c2ccc(S(=O)(=O)N3CCc4ccccc4C3)s2)on1`, which inhibition is on record?
A: Its inhibition is -2.71%.

Q: With `NC(=O)C1CCN(C(=O)c2ccc(-c3ccccc3)cc2)CC1` as the molecule, how does the inhibition read?
A: Its inhibition is 13.3%.

Q: With `CCOCCCNC(=O)C(NC(=O)c1ccc(=O)[nH]c1)c1ccc(Cl)cc1` (stereo not drawn) as the molecule, how does the inhibition read?
A: Its inhibition is -20.6%.

Q: Which inhibition does the source give for `COc1ccc(Oc2cn[nH]c2-c2ccc(OC)cc2O)cc1` here?
A: The inhibition was 14.4%.

Q: `CCN(Cc1ccccc1)S(=O)(=O)c1cc2c3c(c1)CCN3C(=O)CC2` was tested. Which inhibition did it give?
A: The inhibition was -8.54%.

Q: How did the inhibition turn out when `CCOc1ccc(NC(=O)CN(C)C(=O)Cc2sc(C)nc2-c2ccc(F)cc2)cc1OCC` was run?
A: Its inhibition is 10.8%.

Q: `CCCCCN(C(=O)CCC(=O)OCC(=O)NC1CCC(C)CC1)c1c(N)n(CCCC)c(=O)[nH]c1=O` (stereo not drawn) was tested. Which inhibition did it give?
A: The inhibition was -18.6%.

Q: Which inhibition does the source give for `O=C(Nc1ccc2ccccc2c1)Nc1ccc2snnc2c1` here?
A: Its inhibition is 88.1% (active).

Q: For `Cc1cc(NC(=O)CSc2ncc(C(F)(F)F)cc2Cl)no1`, which inhibition is on record?
A: Its inhibition is 6.3%.

Q: How did the inhibition turn out when `CN(CCOc1ccccc1)C(=O)c1cc(-c2ccco2)nc2ccccc12` was run?
A: Its inhibition is 18.2%.

Q: Which inhibition does the source give for `O=C(Nc1nc(-c2cccnc2)cs1)c1ccccc1F` here?
A: The inhibition was -52.4%.

Q: With `COc1ccc(Cl)cc1NC(=O)CN(C)Cc1ccc(OC)c(OC)c1` as the molecule, how does the inhibition read?
A: The inhibition was 29.4%.

Q: `COc1cccc(N(C(=O)C2COc3ccccc3O2)C(C(=O)NC2CCCCC2)c2ccc(O)cc2)c1` (stereo not drawn) was tested. Which inhibition did it give?
A: Its inhibition is 5.54%.

Q: How did the inhibition turn out when `CCOc1cc(C(=O)N2CCc3cc(OC)c(OC)cc3C2)ccc1OC(F)F` was run?
A: The inhibition was 51% (active).

Q: Which inhibition does the source give for `CCc1nnc(NC(=O)CCC(=O)N2CCN(c3cc(C)ccc3C)CC2)s1` here?
A: Its inhibition is 13.7%.

Q: With `CCC(C)NC(=O)c1nn(C)c(=O)c2ccccc12` (stereo not drawn) as the molecule, how does the inhibition read?
A: The inhibition was 0.304%.

Q: For `Cc1csc(NC(=O)c2ccc(C)s2)n1`, which inhibition is on record?
A: The inhibition was -81.3%.

Q: How did the inhibition turn out when `O=C(NCc1ccccc1)C1=C[C@H](C2CC2)C[C@H](OCc2ccc(CO)cc2)O1` was run?
A: The inhibition was -19%.
